Morphology score and SARS-CoV-2 infection rate data for ten molecules are collected here from the supplement of paper PMC13380429.

In test [1] the test system is Vero E6 infected with SARS-CoV-2. In words: morphology score (similarity to uninfected cells); higher = more like uninfected cells. As to conditions: 24 h.
For test [2] the test system is unchanged. Kind of test: SARS-CoV-2 infection rate relative to infected DMSO; higher = more infection, active = 60 or less. As to conditions: 24 h.

With `O=S(=O)(NCC1CC1)c1ccc(Nc2nccc(N3CCCc4cc(O)ccc43)n2)cc1` [pyrintegrin] (0.833333 µM), in test [1], the morphology score is 0.71. Moreover, the SARS-CoV-2 infection rate in test [2] is 60.5% (inactive).
`CCNC(=O)C#Cc1ccc2c(C(=Nc3ccc(CN(C)C)cc3)c3ccccc3)c(O)[nH]c2c1` (0.833333 µM) registered a morphology score in test [1] of -0.154. Also, in test [2], the SARS-CoV-2 infection rate was 99% (inactive).
In test [1], `C[C@@]12CCc3occc3[C@H]1CC[C@@]13C[C@@H](CC[C@H]12)[C@@](O)(CO)C3` [cafestol] (10 µM) gave a morphology score of -0.0842. For the same molecule, the SARS-CoV-2 infection rate in test [2] was 112% (inactive).
The like results for `CC(C)(Cc1ccc2ccccc2c1)NC[C@@H](O)COc1cccc(Cl)c1C#N` (10 µM) were, in that order, 0.703 and 9.5% (active).
The like results for `OC[C@H]1NCC[C@@H](O)[C@@H]1O` [fagomine] (10 µM) were, in that order, -0.0114 and 105% (inactive).
In the case of `CC(C)C(=O)Nc1ccc([N+](=O)[O-])c(C(F)(F)F)c1` [flutamide] (10 µM), the morphology score in test [1] was -0.24. The SARS-CoV-2 infection rate in test [2] is 112% (inactive).
In turn, `Nc1ncnc2c1c(-c1cccc(OCc3ccccc3)c1)cn2C1CC(CN2CCCC2)C1` (stereo in doubt) (0.833333 µM) had a morphology score in test [1] of 0.0762. Further, in test [2], the SARS-CoV-2 infection rate was 92% (inactive).
The molecule `CC(=O)Nc1cccc(-n2c(=O)n(C3CC3)c(=O)c3c(Nc4ccc(I)cc4F)n(C)c(=O)c(C)c32)c1` [trametinib] (0.833333 µM) yielded a morphology score in test [1] of 0.263. In test [2], the SARS-CoV-2 infection rate was 89% (inactive).
For `CCNCCS(=O)(=O)NC[C@@]1(c2ccccc2)SC(NC(=O)C(C)(C)C)=NN1C(=O)C(C)(C)C` [litronesib] (10 µM), the morphology score in test [1] was -0.218. In addition, in test [2], the SARS-CoV-2 infection rate was 100% (inactive).
Regarding `COc1ccc(Cl)c(Nc2nc3ccccc3nc2NS(=O)(=O)c2cccc(NC(=O)C(C)(C)N)c2)c1` [pilaralisib] (10 µM), the morphology score in test [1] was 0.0424. Also, the SARS-CoV-2 infection rate in test [2] was 103% (inactive).
